Experimental data from PubChem BioAssay AID2629 (Broad Institute, 2010).
Values joined by “and” are separate entries in the source; they are usually repeats but may differ in a detail not shown here. Identical values can stand only once. Hit rate of the full screen: of about 320,000 compounds, about 1,900 (0.59%) were called active. No stated cut-off is given here; in the data, active means inhibition mostly above about 10% (no sharp cut-off); inactive means mostly below about 6.7%. The entries come from a sample that favours actives as a whole.

target: Protein LANA1 (Human herpesvirus 8 type P (isolate GK18)) (UniProt Q9QR71); test: blockers of LANA interaction with H2A/H2B – biochemical, FP readout, HTS, primary screen (AID 2629); conditions: cell-free LANA-H2A/H2B peptide, fluorescence polarization, stronger effect = higher value, concentration not given here
Sequence (Q9QR71 whole entry, looked up): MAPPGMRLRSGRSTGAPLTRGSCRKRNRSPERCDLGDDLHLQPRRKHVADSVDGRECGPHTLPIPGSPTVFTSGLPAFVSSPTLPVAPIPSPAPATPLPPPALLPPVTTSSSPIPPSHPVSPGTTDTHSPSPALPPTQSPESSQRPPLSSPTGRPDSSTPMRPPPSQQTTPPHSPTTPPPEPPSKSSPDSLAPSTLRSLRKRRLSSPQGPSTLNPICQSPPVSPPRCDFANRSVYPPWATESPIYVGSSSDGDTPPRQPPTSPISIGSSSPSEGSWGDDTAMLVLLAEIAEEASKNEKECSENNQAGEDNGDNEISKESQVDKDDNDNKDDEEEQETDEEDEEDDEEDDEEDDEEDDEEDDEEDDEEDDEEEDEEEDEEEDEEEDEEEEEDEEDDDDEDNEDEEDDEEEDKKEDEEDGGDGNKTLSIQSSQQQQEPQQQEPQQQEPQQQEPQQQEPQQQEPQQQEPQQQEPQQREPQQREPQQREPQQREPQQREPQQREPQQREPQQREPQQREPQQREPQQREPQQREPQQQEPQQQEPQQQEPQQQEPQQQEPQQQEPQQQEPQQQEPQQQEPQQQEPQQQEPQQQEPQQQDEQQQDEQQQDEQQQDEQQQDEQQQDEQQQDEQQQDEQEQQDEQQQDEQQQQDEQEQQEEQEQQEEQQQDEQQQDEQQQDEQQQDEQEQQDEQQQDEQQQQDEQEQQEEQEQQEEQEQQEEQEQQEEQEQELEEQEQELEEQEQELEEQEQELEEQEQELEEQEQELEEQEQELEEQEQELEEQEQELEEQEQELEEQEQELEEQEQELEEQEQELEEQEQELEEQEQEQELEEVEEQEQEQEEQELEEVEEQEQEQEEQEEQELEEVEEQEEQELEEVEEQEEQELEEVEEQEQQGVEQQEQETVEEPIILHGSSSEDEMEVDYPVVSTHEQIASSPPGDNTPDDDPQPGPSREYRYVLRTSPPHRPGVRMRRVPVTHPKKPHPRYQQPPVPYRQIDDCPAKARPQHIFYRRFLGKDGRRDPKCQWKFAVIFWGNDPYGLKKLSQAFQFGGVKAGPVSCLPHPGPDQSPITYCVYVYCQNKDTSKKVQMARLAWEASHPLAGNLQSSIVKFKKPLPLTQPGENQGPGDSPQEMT

inhibition, active:
CC(=O)Nc1cccc(NC(=O)c2c(-c3ccccc3)noc2C)c1 18.3%
CC(C)C(=O)Nc1ccc2c3c(cccc13)CC2 22.9%
O=CN1CCN(C(=O)c2ccc3c(c2)OCO3)CC1 39.6%
O=S(=O)(Nc1cc(Cl)ccc1N1CCOCC1)c1ccccc1Cl 16.7%
O=C(Nc1ccccc1C(=O)N1CCCCC1)c1ccco1 20.4%
COc1ccc(S(=O)(=O)N(C)C[C@H]2Oc3c(NC(=O)Nc4ccc5c(c4)OCO5)cccc3C(=O)N([C@H](C)CO)C[C@@H]2C)cc1 16.9%
CCOC(=O)N1CCN(CC(=O)Nc2cc(C)nn2-c2nc3ccccc3s2)CC1 16.1%
O=C(C1=C(O)C(=O)N(Cc2ccccc2)C1c1cccnc1)c1ccco1 (stereo not drawn) 10.9%
CN1C(=O)c2cccc3c(N)ccc(c23)C1=O 25.3%
CC[N+](C)(CC)CCC[n+]1c(-c2ccccc2)c2cc(N)ccc2c2ccc(N)cc21 37%
CC1Cc2cc(/C(O)=C3\C(=O)C(=O)N(Cc4cccnc4)C3c3ccccc3F)ccc2O1 (stereo not drawn) 12.2%
C[C@H](CO)N1C[C@H](C)[C@@H](CN(C)S(=O)(=O)c2ccc(F)cc2)Oc2c(NC(=O)Nc3ccccc3)cccc2C1=O 14.5%
Cc1ccnc(NC(=O)c2ccc(Cl)c([N+](=O)[O-])c2)c1 21.7%
CN(CC(=O)Nc1c(Cl)cccc1Cl)C(=O)c1ccncc1 111%
Cc1noc(C)c1NC(=O)Nc1ccc2c(c1)C(=O)N([C@H](C)CO)C[C@H](C)[C@@H](CN(C)S(=O)(=O)c1cn(C)cn1)O2 546% [above what the read-out allows, likely interference]
COc1ccccc1CNC(=O)C1CCCN(S(=O)(=O)c2cccc3cccnc23)C1 (stereo not drawn) 138%
Cc1ccc(C(=O)COC(=O)c2cccc(N3C(=O)c4c(C)nc5ccccc5c4C3=O)c2)cc1C 14.6%

inhibition, inactive:
CC(C)(C)c1ccc(C(=O)NCc2nnc(SCC(=O)N3CCCc4ccccc43)n2-c2ccccc2)cc1 2.13%
COc1ccc(NC(=O)CN(C)C(=O)c2cc(C3CC3)nn2-c2ccccc2)cc1 -290%
O=S(=O)(NC1CC1)c1ccc2c3c(cccc13)CC2 -8.67%
CN1CCN(S(=O)(=O)c2ccc(Nc3ccc(F)cc3)nc2)CC1 3.84%
COc1ccc(NC(=O)C2CCCN(S(=O)(=O)c3cccc4cccnc34)C2)cc1OC (stereo not drawn) 2.61%
COc1ccc(N2C(=O)c3cccc4cccc(c34)C2=O)nn1 -111%
CCNC(=S)N(CCN(CC)CC)Cc1cc2cc3c(cc2[nH]c1=O)OCCO3 -5.92%
COc1ccc(CNC(=O)C2CCC(CNc3c(N4CCOCC4)c(=O)c3=O)CC2)cc1 (stereo not drawn) -0.686%
C/C(=N/OC(=O)c1ccc(Br)cc1)c1ccc(C)cc1 4.46%
Cc1cccc(NS(=O)(=O)c2ccc(C)c(C(N)=O)c2)c1 2.17%
CC(C)=N/N=C1/NC(=O)C(Cc2ccccc2)S1 (stereo not drawn) 0.219%
CS(=O)(=O)N(Cc1ccccc1Cl)c1ccc(C(=O)NCc2cccnc2)cc1 3.45%
CCOc1ccc(S(=O)(=O)N(CC(=O)O)c2ccccc2)cc1 18.5%
Cc1c(C(C)CCCO)oc(=O)c2c1Oc1c(C)c(C(C)C[C@@H](C)O)oc(=O)c1C2 (stereo partly drawn) -3.56%
COc1ccc(C(=O)NC2CC2)cc1OC1CCN(Cc2cnn(C)c2)CC1 2.53%
COc1cc(NC(=O)c2ccccc2NS(=O)(=O)c2ccc(Cl)s2)cc(OC)c1 -1.77%
S=c1[nH]nc(Nc2ccccc2)s1 6.41%
Cc1noc(C)c1COc1ccccc1C(=O)N(C)CC(=O)Nc1cccc(F)c1 0.0499%
O=C(O)CC(CC(=O)N1CCOCC1)c1ccccc1 (stereo not drawn) 4.19%
Cc1noc(C)c1NC(=O)Nc1cccc2c1O[C@H](CN(C)S(=O)(=O)c1c(C)noc1C)[C@@H](C)CN([C@H](C)CO)C2=O -5.54%
CCc1ccc(-c2nc(SCC(=O)NC3CCCC3)n[nH]2)cc1 1.39%
O=C(CSC1=Nc2ccccc2C2=NC(CC(=O)NCc3ccco3)C(=O)N12)NCc1ccco1 (stereo not drawn) -2.02%
COc1ccc(C(=O)NC(C)c2nccs2)cc1OC1CCN(C(C)C)CC1 (stereo not drawn) 4.31%
CC(C)COC(=O)n1c(=O)oc2ccc(S(=O)(=O)N3CCCCC3)cc21 2.24%
Cc1nnc(NC2=NCCCCC2)o1 4.02%
Cc1ccc(N/C(N)=N/c2nc(C(F)(F)F)cc(C(F)(F)F)n2)cc1 1.07%
CCCCc1cc2c(s1)CCCC/C2=N/O -0.97%
CC(C)CC(=O)Nc1cc(C(F)(F)F)ccc1N1CCOCC1 3.7%
O=c1cc(-c2ccccc2)[nH]c2cc(F)ccc12 -0.193%
Cc1nc(SC(C)C)[nH]c(=O)c1Cc1ccccc1 1.02%
C=CCC[C@@H](Cc1ccc(F)cc1)C(=O)OC[C@@H](C)NC(=O)[C@H](CC=C)CC(=O)N(CCO)Cc1ccccc1 -1.37%
O=S(=O)(NC1CCCCC1)c1ccc(F)c2ccccc12 -1.01%
CCC1=Nc2cc(C(=O)NCCCN3CCOCC3)ccc2Sc2ccc(Br)cc21 3.58%
COc1ccc([N+](=O)[O-])cc1NC(=O)C(C)OC(=O)C1c2ccccc2Oc2ccccc21 (stereo not drawn) 4.81%
COc1cccc(NC(=O)C/C(C)=N/NC(=O)C2CCCCC2)c1 3.19%
CCOc1ccc(CCNC(=O)Nc2ccccc2)cc1OCC -1.38%
CCOc1ccc(CCNC(=O)COC(=O)C2CCN(c3ccc(C(F)(F)F)cn3)CC2)cc1OCC 2.54%
COC(=O)c1ccc(CSc2nncn2C)cc1 5.16%
O=C(CNC(=O)c1ccc(-c2ccccc2)cc1)OCc1ccc(Cl)cc1 -3.98%
Cc1noc(C)c1S(=O)(=O)N(C)C[C@H]1Oc2ccc(NC(=O)C3CC3)cc2C(=O)N([C@H](C)CO)C[C@@H]1C 3.05%
NC(=O)CN1CCCC1c1ccc2c(c1)OCCO2 (stereo not drawn) 2.74%
Cc1ccc(SC(C)C(=O)NCc2ccc(F)cc2)cc1 (stereo not drawn) -1.45%
COCCCN1C(=O)C(=O)/C(=C(/O)c2ccc3c(c2)CC(C)O3)C1c1cccnc1 (stereo not drawn) -6.56% and -12.2%
COc1ccccc1NC(=O)C1CCCN1S(=O)(=O)c1ccc(Cl)cc1 (stereo not drawn) -0.219%
CC1(C)CCc2nc(SCc3ccccc3)c(C#N)cc2C1 -3.11%
COc1cc(NC(=O)COC(=O)c2cnc(C)cn2)c(C)cc1[N+](=O)[O-] 0.629%
O=C(Nc1ccncc1)c1ccc(Cl)c([N+](=O)[O-])c1 -1.98%
C=CC[C@@H](CC(=O)N[C@H](CO)Cc1ccccc1)C(=O)N[C@@H](COC(=O)[C@@H](CC=C)Cc1ccc(F)cc1)Cc1c[nH]c2ccccc12 -2.42%
CN(CC(=O)Nc1ccc(F)c(F)c1F)C(=O)Cn1cnc2c1c(=O)n(C)c(=O)n2C 1.35%
COC(=O)Cc1csc(/N=C/c2c(O)n(-c3cccc(C(F)(F)F)c3)c(=O)c3ccccc23)n1 -3.9%
Cc1ccc(NC(=O)CSCC(=O)Nc2sccc2C#N)cc1 1.52%
COc1ccc(C(=O)NC2CC2)cc1OC1CCN(C/C=C/c2ccccc2)CC1 5.63%
CCc1nn(CCCN2CCN(c3cccc(Cl)c3)CC2)c(=O)n1CCOc1ccccc1 -0.456% and 3%
O=C(CNCc1ccc(F)cc1)Nc1ccccc1-c1ccccc1 -4%
CCCCN(C)CCCNC(=O)c1cc(-c2cccs2)nc2ccccc12 -1.81%
C=CCN(C(=O)Cn1ncc2c1-c1cc(C)ccc1OC2)c1ccccc1 -5.38%
O=C(COc1nc2ccccc2nc1N1CCOCC1)NCC(F)(F)F 0.0185%
CC(CO)(CO)NC(=O)c1ccc(=O)[nH]n1 3.9%
COC(=O)c1ccc(CSc2ccc(S(=O)(=O)N3CCCCC3)cn2)cc1 -0.0946%
O=C(CS(=O)(=O)c1cn(Cc2ccc(Cl)cc2)c2ccccc12)N1CCOCC1 0.389%
Cc1cccc(NS(=O)(=O)c2ccc(C)c(C(=O)NCc3cccnc3)c2)c1 -4.62%
CCOc1ccc(NC(=O)CN(C)C(=O)c2c(C)noc2C)cc1OCC -1.42%
COc1ccc(C(CCN(Cc2ccc(OC)c(OC)c2)C(=O)CCl)c2ccccc2)cc1 (stereo not drawn) -1.72%
O=C(C1CCN(S(=O)(=O)Cc2ccccc2)CC1)N1CCCc2ccccc21 1.2%
O=C(CCc1nc2ccccc2c(=O)[nH]1)OCC(=O)c1cccc(Cl)c1 -2.71%
O=C(CSc1nc2ccccc2c(=O)n1-c1ccc(F)cc1)NC1CC1 0.0498%
O=S(=O)(Nc1cc(S(=O)(=O)N2CCOCC2)ccc1N1CCCC1)c1cccs1 -1.3%
Cc1ccccc1-n1nc(C)c2cc(C(=O)NC3CC3)sc21 0.464%
COC(=O)c1cnc(Nc2cc(C)ccc2OC)c2ccccc12 -2.27%
O=C(NCCOc1ccccc1F)Nc1ccc(Br)cc1 1.21%
Cc1nnc(SC(C(=O)c2ccccc2)c2ccccc2)[nH]c1=O (stereo not drawn) -2.85%
